Measurements taken from PubChem BioAssay (EPA / NIEHS).
Inconclusive results are not listed. Active and inactive are the calls of the source. How the source made its calls: active means hit-call score of the fitted dose curve at least 0.9, where 1 is the maximum; inconclusive means response in the unintended direction; inactive means score below 0.9.

Target: Cellular tumor antigen p53 (Homo sapiens) (UniProt P04637)
Assay: TOX21_p53_BLA_p2_ratio: Tox21 HCT-116 p53 Agonism Beta-lactamase Assay, Ratio, Phase 2 (AID 2283592)
Procedure, shortened: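 In this cell-based reporter format, HCT116 cells were dosed with chemicals delivered from DMSO by 217-fold dilution and incubated 16 h at 37C. Emission at 460 and 530 nm after 2 h CCF4-AM loading provided the ratio, fitted upward versus DMSO.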

Sequence of Cellular tumor antigen p53 (Homo sapiens) (P04637 whole entry, looked up): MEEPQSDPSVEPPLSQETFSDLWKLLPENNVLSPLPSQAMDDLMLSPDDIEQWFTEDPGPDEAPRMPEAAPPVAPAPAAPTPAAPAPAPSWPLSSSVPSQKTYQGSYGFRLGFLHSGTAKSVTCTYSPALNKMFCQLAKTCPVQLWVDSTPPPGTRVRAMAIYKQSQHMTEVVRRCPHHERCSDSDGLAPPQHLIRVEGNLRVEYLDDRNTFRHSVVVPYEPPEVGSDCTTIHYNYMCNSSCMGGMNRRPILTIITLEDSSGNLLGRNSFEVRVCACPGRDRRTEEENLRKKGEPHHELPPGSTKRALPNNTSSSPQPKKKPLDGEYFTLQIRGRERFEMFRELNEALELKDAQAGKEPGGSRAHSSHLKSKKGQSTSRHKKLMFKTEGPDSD

Row | SMILES | outcome | AC50
1 | CCCCCCCCCCC(=O)O | inactive | –
2 | O=C(O)Cc1cccc(-c2cc(CCCCCCc3ccc(O[C@H]4O[C@H](CO)[C@@H](O)[C@H](O)[C@@H]4O)c(-c4cccc(CC(=O)O)c4)c3)ccc2O[C@H]2O[C@H](CO)[C@@H](O)[C@H](O)[C@@H]2O)c1 | inactive | –
3 | Nc1cccc(S(=O)(=O)O)c1 | inactive | –
4 | CCC(CC)(CC(=O)Nc1cccc(/C=C/c2nc(C3CCC3)cs2)c1)C(=O)O | inactive | –
5 | Clc1ccc2c(c1)CCc1cccnc1C2=C1CCNCC1 | inactive | –
6 | C=Cc1ccccc1 | inactive | –
7 | CCCCC(CC)COC(=O)C(C#N)=C(c1ccccc1)c1ccccc1 (stereo not given) | inactive | –
8 | Cc1cc(N)c2cc(NC(=O)Nc3ccc4nc(C)cc(N)c4c3)ccc2n1 | inactive | –
9 | CC(C)OC(=O)C(C)N(C(=O)c1ccccc1)c1ccc(F)c(Cl)c1 (stereo not given) | inactive | –
10 | NC(N)=NC(=O)Cc1c(Cl)cccc1Cl | inactive | –
11 | CC(C)CN(C[C@@H](O)[C@H](Cc1ccccc1)NC(=O)O[C@H]1CO[C@H]2OCC[C@H]21)S(=O)(=O)c1ccc(N)cc1 | inactive | –
12 | O=C1c2ccccc2Cc2ccccc21 | inactive | –
13 | Cc1c(O)c(=O)ccn1C | inactive | –
14 | CCCC1([C@H](O)C/C=C/[C@H]2[C@H](O)CC(=O)[C@@H]2CCCCCCC(=O)OC)CCC1 | inactive | –
15 | CCCCCCCCCCCCCCCC[N+](C)(C)CCN(Cc1ccc(OC)cc1)c1ncccn1 | inactive | –
16 | COc1cc(NC(C)CCCN)c2ncccc2c1 (stereo not given) | inactive | –
17 | O=C(O)COc1ccc(C(=O)c2cccs2)c(Cl)c1Cl | inactive | –
18 | CC(C)N1CCN(c2ccc(OC[C@H]3CO[C@](Cn4cncn4)(c4ccc(Cl)cc4Cl)O3)cc2)CC1 | inactive | –
19 | COc1cc2c(cc1OC)-c1cc(=Nc3c(C)cc(C)cc3C)n(C)c(=O)n1CC2 | – | 35.6 µM (active)
20 | Nc1nc(-c2ccccc2)c(Br)c(=O)[nH]1 | inactive | –

Row | SMILES | outcome | AC50
21 | Cc1cc(CC(=O)O)c(C)n1-c1ccc(Cl)cc1 | inactive | –
22 | c1ccncc1 | inactive | –
23 | OCC1O[C@@H](O[C@@H]2C(CO)OC(O)C(O)C2O)C(O)C(O)C1O (stereo not given in full) | inactive | –
24 | CCNC(=O)N1CCN(CCCC(c2ccc(F)cc2)c2ccc(F)cc2)CC1 | inactive | –
25 | CN1CCN(CCC=C2c3ccccc3Sc3ccc(S(=O)(=O)N(C)C)cc32)CC1 | inactive | –
26 | C=CCCC | inactive | –
27 | COC(=O)C1=C(C)NC(C)=C(C(=O)O[C@@H]2CCCN(Cc3ccccc3)C2)[C@@H]1c1cccc([N+](=O)[O-])c1 | inactive | –
28 | CCCC[P+](C)(CCCC)CCCC | inactive | –
29 | O=C(O[C@H]1CN2CCC1CC2)N1CCc2ccccc2[C@@H]1c1ccccc1 | inactive | –
30 | S=c1nccc[nH]1 | inactive | –
31 | CCOc1ccc(NC(C)=O)cc1N | inactive | –
32 | CCOC(=O)NNc1ccc(N(CC)CC(C)O)nn1 (stereo not given) | inactive | –
33 | O=C(O)c1ccc(OCCCOc2ccc(C(=O)O)cc2)cc1 | inactive | –
34 | CCCCCCCCCCCC(=O)OC[C@@H](O)[C@H]1OC[C@H](OCCO)[C@H]1OCCO | inactive | –
35 | CCCCCC1Nc2cc(C(F)(F)F)c(S(N)(=O)=O)cc2S(=O)(=O)N1 (stereo not given) | inactive | –
36 | Cc1c(C(=O)O)cccc1[N+](=O)[O-] | inactive | –
37 | CC(C)(C)NC[C@H](O)COc1ccccc1C1CCCC1 | inactive | –
38 | O=P(O)(O)C(Sc1ccc(Cl)cc1)P(=O)(O)O | inactive | –
39 | c1ccc(CNCCNCc2ccccc2)cc1 | inactive | –
40 | CCOC(=O)c1cnc2c(cnn2CC)c1NN=C(C)C | inactive | –

Tested on: not listed separately
Assay: TOX21_p53_BLA_p3_viability: Viability Assessment in the Tox21 HCT-116 p53 Agonism Beta-lactamase Assay, Phase 3 (AID 2283593);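 further: cells exposed to compound for 16 h before reading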
Procedure, shortened: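 Cellular ATP was quantified by CellTiter-Glo luminescence, read after 30 min at room temperature. Beforehand, HCT116 cells (4000/well) received compound 5 h post-seeding, 217-fold diluted from DMSO, then incubated 16 h at 37C.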

Row | SMILES | outcome | AC50
41 | CCCCCCCCCCC(=O)O | inactive | –
42 | O=C(O)Cc1cccc(-c2cc(CCCCCCc3ccc(O[C@H]4O[C@H](CO)[C@@H](O)[C@H](O)[C@@H]4O)c(-c4cccc(CC(=O)O)c4)c3)ccc2O[C@H]2O[C@H](CO)[C@@H](O)[C@H](O)[C@@H]2O)c1 | inactive | –
43 | Nc1cccc(S(=O)(=O)O)c1 | inactive | –
44 | CCC(CC)(CC(=O)Nc1cccc(/C=C/c2nc(C3CCC3)cs2)c1)C(=O)O | inactive | –
45 | Clc1ccc2c(c1)CCc1cccnc1C2=C1CCNCC1 | inactive | –
46 | C=Cc1ccccc1 | inactive | –
47 | CCCCC(CC)COC(=O)C(C#N)=C(c1ccccc1)c1ccccc1 (stereo not given) | inactive | –
48 | Cc1cc(N)c2cc(NC(=O)Nc3ccc4nc(C)cc(N)c4c3)ccc2n1 | inactive | –
49 | CC(C)OC(=O)C(C)N(C(=O)c1ccccc1)c1ccc(F)c(Cl)c1 (stereo not given) | inactive | –
50 | NC(N)=NC(=O)Cc1c(Cl)cccc1Cl | inactive | –
51 | CC(C)CN(C[C@@H](O)[C@H](Cc1ccccc1)NC(=O)O[C@H]1CO[C@H]2OCC[C@H]21)S(=O)(=O)c1ccc(N)cc1 | inactive | –
52 | O=C1c2ccccc2Cc2ccccc21 | inactive | –
53 | Cc1c(O)c(=O)ccn1C | inactive | –
54 | CCCC1([C@H](O)C/C=C/[C@H]2[C@H](O)CC(=O)[C@@H]2CCCCCCC(=O)OC)CCC1 | inactive | –
55 | CCCCCCCCCCCCCCCC[N+](C)(C)CCN(Cc1ccc(OC)cc1)c1ncccn1 | inactive | –
56 | COc1cc(NC(C)CCCN)c2ncccc2c1 (stereo not given) | inactive | –
57 | O=C(O)COc1ccc(C(=O)c2cccs2)c(Cl)c1Cl | inactive | –
58 | CC(C)N1CCN(c2ccc(OC[C@H]3CO[C@](Cn4cncn4)(c4ccc(Cl)cc4Cl)O3)cc2)CC1 | inactive | –
59 | COc1cc2c(cc1OC)-c1cc(=Nc3c(C)cc(C)cc3C)n(C)c(=O)n1CC2 | – | 33.4 µM (active)
60 | Nc1nc(-c2ccccc2)c(Br)c(=O)[nH]1 | inactive | –

Row | SMILES | outcome | AC50
61 | Cc1cc(CC(=O)O)c(C)n1-c1ccc(Cl)cc1 | inactive | –
62 | c1ccncc1 | inactive | –
63 | OCC1O[C@@H](O[C@@H]2C(CO)OC(O)C(O)C2O)C(O)C(O)C1O (stereo not given in full) | inactive | –
64 | CCNC(=O)N1CCN(CCCC(c2ccc(F)cc2)c2ccc(F)cc2)CC1 | inactive | –
65 | CN1CCN(CCC=C2c3ccccc3Sc3ccc(S(=O)(=O)N(C)C)cc32)CC1 | inactive | –
66 | C=CCCC | inactive | –
67 | COC(=O)C1=C(C)NC(C)=C(C(=O)O[C@@H]2CCCN(Cc3ccccc3)C2)[C@@H]1c1cccc([N+](=O)[O-])c1 | inactive | –
68 | CCCC[P+](C)(CCCC)CCCC | inactive | –
69 | O=C(O[C@H]1CN2CCC1CC2)N1CCc2ccccc2[C@@H]1c1ccccc1 | inactive | –
70 | S=c1nccc[nH]1 | inactive | –
71 | CCOc1ccc(NC(C)=O)cc1N | inactive | –
72 | CCOC(=O)NNc1ccc(N(CC)CC(C)O)nn1 (stereo not given) | inactive | –
73 | O=C(O)c1ccc(OCCCOc2ccc(C(=O)O)cc2)cc1 | inactive | –
74 | CCCCCCCCCCCC(=O)OC[C@@H](O)[C@H]1OC[C@H](OCCO)[C@H]1OCCO | inactive | –
75 | CCCCCC1Nc2cc(C(F)(F)F)c(S(N)(=O)=O)cc2S(=O)(=O)N1 (stereo not given) | inactive | –
76 | Cc1c(C(=O)O)cccc1[N+](=O)[O-] | inactive | –
77 | CC(C)(C)NC[C@H](O)COc1ccccc1C1CCCC1 | inactive | –
78 | O=P(O)(O)C(Sc1ccc(Cl)cc1)P(=O)(O)O | inactive | –
79 | c1ccc(CNCCNCc2ccccc2)cc1 | inactive | –
80 | CCOC(=O)c1cnc2c(cnn2CC)c1NN=C(C)C | inactive | –
